Experimental data as given in PubChem BioAssay AID1159580 (chemical genetic matrix, 2015).
In all, about 5,500 compounds went through this assay and about 2,000 (36%) were called active. About 18% were inconclusive and are not listed. No stated cut-off is given here; in the data, active means normalized growth mostly below about 0.91 (no sharp cut-off); inconclusive means no clear call, values can overlap the other calls; inactive means mostly above about 0.92. This is one part of the list.

Experiment: chemical genetic growth profiling, strain panel (AID 1159580);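 further: tested at 20 µM; growth read once vehicle control cultures reached saturation at 30 °C; 1 = growth at the plate median or of vehicle wells; lower values mean less growth of the strain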
Settings: S. cerevisiae deletion strains, growth OD

Measured: normalized growth

NC1(C(=O)O)CCCCC1
inactive: locus YAL040C, strain CLN3, active compounds read low 0.993 | locus YDR363W, strain ESC2, active compounds read low 0.98 | locus YER002W, strain NOP16, active compounds read low 1.01 | locus YJR075W, strain HOC1, active compounds read low 0.992 | locus YMR263W, strain SAP30, active compounds read low 0.995 | locus YNL153C, strain GIM3, active compounds read low 0.982 | locus YNL175C, strain NOP13, active compounds read low 1.01 | locus YNL197C, strain WHI3, active compounds read low 0.992 | locus YNL224C, strain SQS1, active compounds read low 0.98 | locus YOR083W, strain WHI5 (second series), active compounds read low 0.981
